“And” between values parts separate entries of the source, which are not always exact repeats. Equal values may be shown once. The source made the active and inactive calls. How the source made its calls: active means hit-call score of the fitted dose curve at least 0.9, where 1 is the maximum; inactive means score below 0.9.
Test: CCTE_Shafer_MEA_acute_burst_percentage_mean: CCTE's Neural Acute Assay for Percentage of Spikes in a Burst, Shafer Lab (AID 2284017);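 on AC50: curve fitted for loss of signal so potency reflects decreased burst percentage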
Description: CCTE_Shafer_MEA_acute assay is conducted using Axion Biosystems 48 well microelectrode array (MEA) plates and Maestro recording system. Each well of the MEA plate contains a grid of 16 microelectrodes embedded in the culture surface. Electrically active cells, such as neurons, can be cultured over the electrodes, and electrical activity in these cells can be recorded extracellularly. The spontaneous firing of neurons is captured from each electrode on a microsecond timescale providing both temporally and spatially precise data. […] The CCTE_Shafer_MEA_acute assay uses primary cultures of rat cortical neurons. As these cultures mature over time, neural networks develop functional activity and form cohesive networks in which electrical activity can be highly coordinated. Baseline 40-minute recordings are made on days post-plating 13 or 15, followed by a secondary 40-minute recording after chemical exposure.CCTE_Shafer_MEA_acute_burst_percentage_mean is a component of the CCTE_Shafer_MEA_acute assay. It measures the percentage of spikes (action potential firing) in a single-electrode burst (temporally-clustered groups of spikes) as the number of spikes in bursts divided by the total number of spikes during a recording in a microelectrode array (MEA) using Axion Biosystems Maestro 768 channel amplifier with the AxIS adaptive spike detector. The average of the burst percentages across electrodes is calculated to report a well-level value. The recordings before and after chemical treatment are used to calculate a percent change in the mean burst percentage in each well.Data from the assay component CCTE_Shafer_MEA_acute_burst_percentage_mean was analyzed into 1 assay endpoint. This assay endpoint, CCTE_Shafer_MEA_acute_burst_percentage_mean, was analyzed in the negative analysis fitting direction relative to DMSO as the negative control and baseline of activity. Using a type of functional reporter, gain or loss-of-signal activity can be used to understand electrical activity.
Spontaneous activity in the cortical cultures was recorded using an Axion Biosystems Maestro 768 channel amplifier and Axion Integrated Studios (AxIS) v1.8 (or later) software. The amplifier recorded from all channels simultaneously (gain = 1200 x; sampling rate = 12.5 kHz/channel): raw signals were filtered with a Butterworth band-pass filter (300-5000 Hz), which filters out slower local field potentials leaving only fast potentials, i.e., "spikes", arising from extracellular currents associated with action potentials (Pine 2006; Wheeler and Nam 2011). On-line spike detection of filtered signals was conducted with the AxIS adaptive spike detector, using a threshold of 8x the root mean squared (rms) noise on each channel. Any electrodes with rms noise levels greater than 5 uV were grounded (e.g., no data were recorded). Once grounded, an electrode was grounded for the duration of the experiment. All recordings were conducted at 37 C. Wells were deemed usable if on the day of the exposure >/= 10 electrodes were active (defined as >/= 5 spikes/min). On DIV 13 or 15, a minimum of three wells from one cortical culture preparation were treated with each compound (0.03-40 uM). Prior to recording baseline activity, each mwMEA plate was placed in the Maestro at 37 C and allowed to sit for 20 min while firing rates stabilized. Baseline activity (40 min) was recorded before the addition of each compound. An additional 40 min of spontaneous activity was recorded in the presence of each compound. Changes in network parameters relative to baseline were assessed following compound treatment.

Structure (SMILES) | outcome | AC50
c1ccc(OCCOc2ccccc2)cc1 | inactive | –
CCn1cc(C(=O)O)c(=O)c2ccc(C)nc21 | inactive | –
CCCCN(CCO)CCO | inactive | –
CCCO[Si](OCCC)(OCCC)OCCC | inactive | –
CC(=O)c1ccc(C)cc1 | inactive | –
CCCCOCCOCCO | inactive | –
CC(C)(CO)CO | inactive | –
CC(C)CCCC(C)(C)O | inactive | –
N[C@@H](CCC(=O)O)C(=O)O | inactive | –
CC/C(=C(\c1ccccc1)c1ccc(OCCN(C)C)cc1)c1ccccc1 | – | 18.3 µM (active) and 15.8 µM (active)
O=C(c1ccc(OCCN2CCCCC2)cc1)c1c(-c2ccc(O)cc2)sc2cc(O)ccc12 | – | 32.5 µM (active)

— PubChem BioAssay (EPA / NIEHS)
